From ChEMBL document CHEMBL1961873, “Compounds: GSK PKIS; Assays: Nanosyn kinase panel” (2012) come the findings set out here.

SMILES strings stand for the structures.

For orientation: inhibition means the drop in the measured response relative to a control, in per cent.

Chain of Fibroblast growth factor receptor 1 (Homo sapiens) (P11362 22-822 limits assumed): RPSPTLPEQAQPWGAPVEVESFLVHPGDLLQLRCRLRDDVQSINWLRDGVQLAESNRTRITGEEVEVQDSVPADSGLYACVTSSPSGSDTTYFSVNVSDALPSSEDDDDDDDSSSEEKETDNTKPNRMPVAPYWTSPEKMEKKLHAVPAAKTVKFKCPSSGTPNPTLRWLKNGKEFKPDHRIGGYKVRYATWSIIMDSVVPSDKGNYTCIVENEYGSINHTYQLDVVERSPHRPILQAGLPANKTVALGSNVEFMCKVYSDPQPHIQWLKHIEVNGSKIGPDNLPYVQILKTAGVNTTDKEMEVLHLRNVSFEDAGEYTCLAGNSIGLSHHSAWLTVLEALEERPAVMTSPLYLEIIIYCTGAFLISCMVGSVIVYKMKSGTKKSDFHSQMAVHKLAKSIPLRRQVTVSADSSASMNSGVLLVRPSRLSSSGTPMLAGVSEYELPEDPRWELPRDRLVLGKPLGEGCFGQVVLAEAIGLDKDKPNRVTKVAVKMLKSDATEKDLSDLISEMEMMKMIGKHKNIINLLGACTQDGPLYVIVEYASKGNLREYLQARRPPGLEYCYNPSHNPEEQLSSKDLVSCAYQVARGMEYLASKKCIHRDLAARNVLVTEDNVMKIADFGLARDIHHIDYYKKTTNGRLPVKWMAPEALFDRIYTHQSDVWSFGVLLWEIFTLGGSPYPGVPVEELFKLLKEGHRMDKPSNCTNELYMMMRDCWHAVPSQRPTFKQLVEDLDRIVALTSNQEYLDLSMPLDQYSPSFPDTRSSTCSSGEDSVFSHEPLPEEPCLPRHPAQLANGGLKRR

For one assay, the target named is Tyrosine-protein kinase Fes/Fps (Homo sapiens) (UniProt P07332). Particulars: at 1 µM.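 Also: mean inhibition of FES from the GSK PKIS kinase inhibitor screening set, assayed by Nanosyn.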
Chain of Tyrosine-protein kinase Fes/Fps (Homo sapiens) (P07332 whole entry): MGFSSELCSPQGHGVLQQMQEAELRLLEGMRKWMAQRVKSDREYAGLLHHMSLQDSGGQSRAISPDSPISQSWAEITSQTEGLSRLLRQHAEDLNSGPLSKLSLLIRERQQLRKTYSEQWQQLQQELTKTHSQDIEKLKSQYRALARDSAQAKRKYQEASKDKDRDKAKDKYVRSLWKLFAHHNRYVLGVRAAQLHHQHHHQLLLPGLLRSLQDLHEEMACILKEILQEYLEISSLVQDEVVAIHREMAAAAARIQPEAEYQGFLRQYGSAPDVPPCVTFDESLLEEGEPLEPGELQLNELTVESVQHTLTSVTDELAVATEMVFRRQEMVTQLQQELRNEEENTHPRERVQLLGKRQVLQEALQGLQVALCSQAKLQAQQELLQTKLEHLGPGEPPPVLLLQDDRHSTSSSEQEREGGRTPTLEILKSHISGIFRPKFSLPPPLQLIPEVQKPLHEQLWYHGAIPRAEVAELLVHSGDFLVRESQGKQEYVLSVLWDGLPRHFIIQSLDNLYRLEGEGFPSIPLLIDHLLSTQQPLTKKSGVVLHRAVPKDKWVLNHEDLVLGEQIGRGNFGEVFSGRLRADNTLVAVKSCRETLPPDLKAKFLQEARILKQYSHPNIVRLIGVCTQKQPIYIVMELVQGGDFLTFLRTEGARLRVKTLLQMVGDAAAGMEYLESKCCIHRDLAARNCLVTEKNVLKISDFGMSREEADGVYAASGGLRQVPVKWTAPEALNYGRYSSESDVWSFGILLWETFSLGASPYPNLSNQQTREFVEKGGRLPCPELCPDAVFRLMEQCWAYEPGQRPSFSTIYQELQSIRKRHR
With `COc1cc2ncn(-c3cc(O[C@@H](C)c4ccccc4Cl)c(C(N)=O)s3)c2cc1OC`, the inhibition is 2.83%.
Still for that read-out and setting: next, `CCCN1CCC(Oc2cc(Nc3nc(Nc4cccc(F)c4C(N)=O)c4cc[nH]c4n3)c(OC)cc2Cl)CC1`: 8.02%.
On the same count and under the same terms, next, `[O-][S+]1CCN(Cc2ccc(-c3ccc4ncnc(Nc5ccc(OCc6ccccc6)c(F)c5)c4c3)o2)CC1`: 3.4%.
On to `Cc1ccc(C(=O)NC2CCCCC2)cc1-c1ccc(C(=O)NCC2CC2)cc1`, for which the inhibition was found to be 2.29%.
On to `CNC(=O)c1cncc(/C=C/c2c(Cl)cccc2Cl)c1`, for which the inhibition came out at 4.62%.
Turning to `CN(C)c1cc2c(Nc3ccc4nc(Cc5ccccc5)[nH]c4c3)ncnc2cn1`, the inhibition stood at 3.11%.
The same measure, in the same setting: the value for `CCn1c(-c2nonc2N)nc2ccncc21` was 1.98%; that for `Fc1cccc(COc2ccc(Nc3ncnc4sc(-c5cccs5)cc34)cc2Cl)c1` was 0.01%.
On the same count and under the same terms, the value for `Cc1ccc(NC(=O)c2ccnc(N3CCCC3)c2)cc1-c1ccc(C(=O)NCC2CC2)cc1` was 5.19%.

A further assay addresses Fibroblast growth factor receptor 1 (Homo sapiens) (UniProt P11362). The conditions noted are these: at 0.1 µM.
In the case of `CS(=O)(=O)CCN(CC#N)Cc1ccc(-c2ccc3ncnc(Nc4ccc(OCc5cccc(F)c5)c(Cl)c4)c3c2)o1`, the inhibition is -3.34%.
Same read-out and setting: next, `CC(=O)Nc1cccc(C#Cc2cncnc2Nc2ccc(OCc3cccc(F)c3)c(Cl)c2)n1`: -3.81%; `COc1ccccc1Nc1ncc(-c2ccccc2)o1`: 8.72%; `NS(=O)(=O)c1cccc(-c2ccc3c(NC(=O)C4CC4)n[nH]c3c2)c1`: 0.33%.
The same measure, in the same setting: the value for `Cc1nnc(-c2ccc(C)c(-c3ccc(C(=O)Nc4cccc(C#N)c4)cc3)c2)o1` was -1.37%; that for `COc1ccc(-c2nn3ncccc3c2-c2ccnc(Nc3ccc(Cl)c(C(F)(F)F)c3)n2)cc1` was 1.96%.
On the same count and under the same terms, the value for `O=C1NC(=O)C(c2ccc(Cl)cc2)=C1Nc1ccc(Cl)c(C(=O)O)c1` was -0.91%; that for `COC(=O)Nc1nc2cc(Oc3cccc(NC(=O)Nc4cc(C(F)(F)F)ccc4F)c3)ccc2[nH]1` was -2.84%; that for `O=C1NC(=O)C(c2cccc(Cl)c2)=C1Nc1ccc(O)c(Cl)c1` was -2.65%.
For `CCCN1CCC=C(c2ccc(Nc3nc(Nc4ccccc4C(N)=O)c4cc[nH]c4n3)c(C)c2)C1`, the inhibition is 1.72%.
On to `Nc1nc(-c2ccc3c(c2)C(=Cc2cc(Br)c(O)c(Br)c2)C(=O)N3)cs1`, for which the inhibition is -5.75%.
On the same count and under the same terms, the value for `O=C1NC(=O)C(c2ccccc2Cl)=C1Nc1cccc(O)c1` was 4.34%; that for `CCc1cccc(NC(=O)Nc2ccc(Oc3ccc4nc(NC(=O)OC)[nH]c4c3)cc2)c1` was -3.46%; that for `CC1=C(C(=O)Nc2ccc3[nH]ncc3c2)C(c2ccc3ccccc3c2)CC(=O)N1` (configuration not stated) was 1.46%.
As for `CS(=O)(=O)Nc1ccc(N/C=C2\C(=O)Nc3ccccc32)cc1`, the inhibition is -1.9%.
The same measure, in the same setting: the value for `COc1cc2c(cc1Nc1nc(N3CCc4ccccc43)c3cc[nH]c3n1)N(C(=O)CN(C)C)CC2` was 2.98%; that for `CCN1CCC(CC(=O)Nc2n[nH]c3nc(-c4cccs4)c(Br)cc23)CC1` was -3.02%; that for `NCc1ccc(-c2nc(-c3ccc(Cl)c(O)c3)c(-c3ccncc3)[nH]2)cc1` was -0.32%.
On to `COC(=O)Nc1nc2cc(Oc3ccc(NC(=O)Nc4cccc(C(=O)O)c4)cc3)ccc2[nH]1`, for which the inhibition was -4.37%.
Same read-out and setting: the value for `O=C(Nc1n[nH]c2nc(-c3ccco3)c(Br)cc12)C1CC1` was 1.76%.
Still for that read-out and setting: the value for `CCn1c(-c2nonc2N)nc2cnc(Oc3cccc(NC(=O)c4ccc(OCCN5CCOCC5)cc4)c3)cc21` was 1.76%; that for `COc1cccc(-n2ncc3c(N/N=C/c4cccc(F)c4)ncnc32)c1` was -2.97%; that for `Nc1ncnc2occ(-c3ccc(NC(=O)Nc4cccc(C(F)(F)F)c4)cc3)c12` was 8.01%.
For `CCn1c(-c2nonc2N)nc2cncc(C(=O)N3CC[C@H](N)C3)c21`, the inhibition is 0.26%.
Still for that read-out and setting: next, `COc1cc2ncn(-c3cc(O[C@@H](C)c4ccccc4Cl)c(C(N)=O)s3)c2cc1OC`: 2.01%; `CCCN1CCC(Oc2cc(Nc3nc(Nc4cccc(F)c4C(N)=O)c4cc[nH]c4n3)c(OC)cc2Cl)CC1`: 0.06%.
Same read-out and setting: the value for `[O-][S+]1CCN(Cc2ccc(-c3ccc4ncnc(Nc5ccc(OCc6ccccc6)c(F)c5)c4c3)o2)CC1` was 2.71%.
The same measure, in the same setting: next, `Cc1ccc(C(=O)NC2CCCCC2)cc1-c1ccc(C(=O)NCC2CC2)cc1`: 3.66%; `CNC(=O)c1cncc(/C=C/c2c(Cl)cccc2Cl)c1`: 1.94%; `CN(C)c1cc2c(Nc3ccc4nc(Cc5ccccc5)[nH]c4c3)ncnc2cn1`: 8.38%.
Consider `CCn1c(-c2nonc2N)nc2ccncc21`, for which the inhibition amounted to 0.47%.
As to `Fc1cccc(COc2ccc(Nc3ncnc4sc(-c5cccs5)cc34)cc2Cl)c1`, the inhibition was determined as 4.36%.
The same measure, in the same setting: the value for `Cc1ccc(NC(=O)c2ccnc(N3CCCC3)c2)cc1-c1ccc(C(=O)NCC2CC2)cc1` was -1.44%.
